Screening results (PubChem BioAssay)
HTT ATP protect: qHTS Multiplex Assay to Identify Dual Action Probes in a Cell Model of Huntington: Cytoprotection (ATP) | PC12 HTT-Q103 induced, cytoprotection, ATP luminescence, 40 h | Potency, µM (highest dose often 56.4 µM), for the others: cytoprotection (ATP increase), usual class: activators | actives 0.14% (n = 230,000) | AID 1471, 2008; also: potency is read from the fitted curve at half-maximal effect; % of control where 0% means no effect; nearly all actives have a fitted effect of over 45% in size
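Quantitative HTS on tebufenozide-induced (100 nM) PC12 cells expressing HTTQ103 exon 1–GFP; compounds tested as a concentration series; survival measured via cellular ATP.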
HPGD block: qHTS Assay for Inhibitors of HPGD (15-Hydroxyprostaglandin Dehydrogenase) | purified HPGD, NADH fluorescence kinetic, PGE2 substrate | Potency, µM, without a hit: at the highest dose activity change, negative = inhibition, usual class: inhibitors | actives 4.3% (n = 150,000) | AID 894, 2007; active = well fitted inhibition curve with a large enough effect, not every such curve was filed as active; inconclusive = small, poorly fitted or top-dose-only effect, or another doubt; inactive = no such curve, though single readings can be large or run the other way; also: potency is read from the fitted curve at half-maximal effect; % is scaled to controls: 0 for no effect and ±100 for the full control effect
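NADH formation kinetics: reaction with 30 uM PGE2 and 1 mM NAD+ (final), 20 nM enzyme, Tris-HCl pH 8 with Tween 20, after 15 min compound preincubation at room temperature. Fluorescence change, last versus first of five reads.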
PNC assembly inh: High Content Assay for Compounds that inhibit the Assembly of the Perinucleolar Compartment | PC3M PTB-GFP, PNC prevalence imaging, 16 h; active compounds read low | activity change (PNC), negative = inhibition, % at 10 µM | actives 3.1% (n = 140,000) | AID 2417, 2010;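 active = readout at or below -70, meaning at least 70% loss of cells showing the perinucleolar compartment, a nuclear body marking cancer cells; inconclusive = readout between -30 and a set limit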;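 also: plate controls were DMSO wells for no effect and camptothecin positive control wells for full effect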
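Read-out is percentage of cells bearing a perinucleolar compartment, from automated 20x imaging of fixed, Hoechst-stained PC3M PTB-GFP cells. Cells were seeded 4 h, then exposed 16 h to compound (23 nl of library stock) in duplicate plates.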
HTT aggregate: qHTS Multiplex Assay to Identify Dual Action Probes in a Cell Model of Huntington: Aggregate Formation (GFP); AID 1688, 2009; actives 1.1% (n = 220,000); Potency, µM (titrated, usually from 46.1 µM), inactives show top-dose activity change, negative = inhibition, hits mostly inhibitors; PC12 HttQ103-GFP aggregates, Acumen cytometry, 40 h; also: potency is read from the fitted curve at half-maximal effect; % is scaled to controls: 0 for no effect and ±100 for the full control effect; nearly all actives have a fitted effect of over 60% in size
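Huntingtin Q103 exon 1–GFP aggregates in induced PC12 cells (100 nM tebufenozide) were quantified by cytometry from lysates, with compounds dosed in titration.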
RGS12 GoLoco inh: qHTS Assay for Inhibitors of RGS12 GoLoco Motif Activity (Red Fluorophore) | Potency, µM (doses to about 61.6 µM), inactives show at the highest dose activity, negative = inhibition, hits mostly inhibitors | actives 0.44% (n = 230,000) | AID 880, 2007 | Gai1:RGS12 GoLoco peptide FP, rhodamine, 10 min; active = well fitted inhibition curve with a large enough effect, not every such curve was filed as active; inactive = no such curve, though single readings can be large or run the other way; also: potency is read from the fitted curve at half-maximal effect; % is scaled to controls: 0 for no effect and ±100 for the full control effect; nearly all actives have a fitted effect of over 30% in size
Target sequence (P63096 whole entry, looked up): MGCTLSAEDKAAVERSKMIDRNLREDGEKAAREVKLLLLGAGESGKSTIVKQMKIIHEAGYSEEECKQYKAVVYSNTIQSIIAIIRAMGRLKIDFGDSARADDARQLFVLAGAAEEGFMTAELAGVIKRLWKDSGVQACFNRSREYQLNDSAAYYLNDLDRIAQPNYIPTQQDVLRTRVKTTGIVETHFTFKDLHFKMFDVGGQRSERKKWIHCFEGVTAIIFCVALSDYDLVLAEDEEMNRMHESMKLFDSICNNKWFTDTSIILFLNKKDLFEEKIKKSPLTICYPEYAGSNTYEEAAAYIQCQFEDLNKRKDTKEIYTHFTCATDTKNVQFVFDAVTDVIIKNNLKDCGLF
ALDH1A1 block: qHTS Assay for Inhibitors of Aldehyde Dehydrogenase 1 (ALDH1A1); Purified ALDH1A1, NADH fluorescence, propionaldehyde substrate; Potency, µM (titrated, usually from 75.3 µM), without a hit: top-dose activity, negative = inhibition, most hits filed as inhibitors; actives 7.3% (n = 220,000); AID 1030, 2008; active = well fitted inhibition curve with a large enough effect, not every such curve was filed as active; inconclusive = small, poorly fitted or top-dose-only effect, or another doubt; inactive = no such curve, though single readings can be large or run the other way;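 also: potency is read from the fitted curve at half-maximal effect; plate controls were no enzyme wells and a reference inhibitor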
Numbers without * were called inactive; ? = inconclusive; / = no result shown; ! = not active in a repeat; [ ] = another dose, or the depositor's remark. Most compounds without a hit are left out; they make up all but 11% or so of the library. Unless noted, calls follow the shape of the dose curve; as a rule, active = well fitted curve in the direction sought with a large enough effect; inconclusive = small, poorly fitted or top-dose-only effect, or another doubt; inactive = no such curve, though single readings can be large; an effect the other way counts as inactive or inconclusive.

SMILES	HTT ATP protect	HPGD block	PNC assembly inh	HTT aggregate	RGS12 GoLoco inh	ALDH1A1 block
CCCNC(=S)N1CCN(C(c2ccccc2)c2ccccc2)CC1	15%[10 µM]	-11%	32	13%	74%	?
CC1(C)CN=c2s/c(=C\c3ccc(Cl)cc3)c(=O)n2C1	7%[10 µM]	/	/	?	11%	2.2µM*
C=Cc1ccccc1C=C	-1%	-3%	/	/	8%	1%
Cc1cc(C)nc(/N=c2/ssnc2Cl)c1	-9%[10 µM]	13µM*	-27	?	-14%	4µM*
NCCC[C@@H](CC(=O)N[C@@H]1CCCC[C@H]1C(=O)N[C@H](CC(=O)N[C@@H](CCC(=O)O)CC(=O)O)Cc1ccccc1)NC(=O)C[C@H](CO)NC(=O)[C@@H]1CCCC[C@H]1N	-5%[1.9 µM]	-1%	/	/	0%	-9%
O=C(c1ccco1)N1CCN(C(c2ccccc2)c2nnnn2Cc2cccs2)CC1 (centres undefined)	-18%	-4%	-22	-11%	-14%	2.2µM*
COc1ccc(C(=O)NC(=S)Nc2cccc(NC(=O)c3ccco3)c2)cc1[N+](=O)[O-]	-5%[10 µM]	-8%	-6	8%	13%	3.5µM*
O=S(=O)(Nc1ccc2nc(-c3ccc(Br)o3)[nH]c2c1)c1ccccc1	13%	-30%	25	-33%	3%	-16%
CC(=O)c1ccc(OCCCC(=O)n2nnc3ccccc32)cc1	-4%	20µM*	-2	10%	-9%	10%
COc1ccc(N2CCN(C(=O)C(C)(C)Oc3ccc(Cl)cc3)CC2)cc1	11%[10 µM]	-14%	?	?	-13%	10µM*
CC(C)NC(=O)CCCOc1ccc(Cl)cc1Cl	-4%	14µM*	7	4%[9.22 µM]	-5%	5%
Cc1ccc2nc(C3CCN(S(=O)(=O)c4ccc5ccccc5c4)CC3)[nH]c2c1	-77%	-17%	1	18µM*	4%	?
COC(=O)[C@@]1(C)C[C@@H]1[C@@H](NC(=O)[C@@]1(C)C[C@@H]1[C@@H](NC(=O)[C@@]1(C)C[C@@H]1[C@@H](NC(=O)[C@@]1(C)C[C@@H]1[C@@H](NC(=O)OCc1ccccc1)c1ccccc1)c1ccccc1)c1ccccc1)c1ccccc1	11%	-2%	/	/	-2%	3%
C=CCn1c(SCc2nc3sc(C(=O)O)c(C)c3c(=O)[nH]2)nnc1-c1ccccc1	1%[10 µM]	/	/	0%	7%	?
Cc1cc(=O)oc2cc(NC(=O)c3cc4ccccc4o3)ccc12	-20%	?	30	4%	4%	?
CC(=O)N1CCC(=NNc2ncc(C(F)(F)F)cc2Cl)CC1	-6%	/	/	14%	3%	16µM*
COc1cccc(C2C(C(=O)Nc3ccccc3)=C(C)N=c3s/c(=C/c4ccc(OCC(=O)O)cc4)c(=O)n32)c1 (centres undefined)	/	-23%	-2	15%	3%	-12%
O=C(CN1CCCCC1)Nc1ccc(S(=O)(=O)N2CCCCCC2)cc1	-18%	-1%	10	14%[9.22 µM]	-5%	1%
Cc1ccc(S(=O)(=O)N/N=C/c2ccc(OCC(=O)Nc3ccccc3Cl)cc2)cc1	-1%	14µM*	15	-10%	6%	-14%
OCc1ccccc1O[C@H]1OC(CO)C(O)C(O)C1O (some centres undefined)	/	5%	/	/	1%	2%
COc1ccccc1OCCCCN1CCN(C(c2ccccc2)c2ccccc2)CC1	-21%[10 µM]	-19%	-10	-7%	0%	?
CCc1cc(-c2[nH]ncc2-c2ccc3c(c2)OCO3)c(O)cc1O	-24%	?	16	11µM*	14%	-6%
N/C(=N\OC(=O)COc1ccc(Br)cc1)c1ccncc1	/	-9%	-102*	-8%	2%	7%
O=c1c(-c2ccccc2)nc2cnc(Nc3ccccc3)nc2n1Cc1cccs1	-8%	/	/	/	6%	?
Cc1nn(C)c(C)c1/C=C1/SC(=S)NC1=O	-55%	-29%	-8	-22%	7%	?
